# Results from PubChem BioAssay.
# Activity calls are given as the source filed them.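 Rule for the calls: active = compounds giving at least 50% inhibition in the cell-based MKP-3 phosphatase rescue imaging test; inactive = the rest.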
# Test system: not listed separately
# Assay: DUSP6 inhibitors restoring Erk phosphorylation by chemical complementation, primary imaging in DUSP6-transfected HeLa (AID 609);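 for inhibition: phospho-Erk level distribution per well compared with pooled transfected vehicle control wells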
# Conditions: HeLa MKP-3 transfected, phospho-Erk imaging KS statistic; measured here: nuclear pErk red intensity z-score; at 10 µM; stronger effect = higher value
row,SMILES,z-score
1,Nc1ncc(P(=S)(N2CCOCC2)N2CCOCC2)s1,-1.06
2,CCCCc1nc(N2CCNCC2)c(C#N)c2c1CSC(C)(C)C2,0.643
3,COc1ccc(C(=O)CC2C(=O)N(C)C(=O)N(C)C2=O)cc1,-1.11
4,CCc1nc(N2CCNCC2)c(C#N)c2c1CSC(C)(C)C2,0.497
5,CCCN(CC#CCO)CCC,0.749
6,OC1(c2ccc(F)cc2)CCNC1 (stereo unspecified),1.31
7,COc1ccccc1-n1c(O)c(C=NCCCn2ccnc2)c(=O)[nH]c1=O,0.0227
8,COc1ccc(C2SCC(=O)Nc3c2c(=O)[nH]n3C2CCCCC2)cc1 (stereo unspecified),-0.612
9,CCCCNC(=O)Nc1ccc(C(O)(C(=O)OCC)C(F)(F)F)cc1 (stereo unspecified),1.19
10,CCOC(=O)c1cc(C)n(CCc2cnc[nH]2)c1C,0.767
11,CC1CN=C(Nc2ccc(N(C)C)cc2)S1 (stereo unspecified),-0.395
12,NCC1(c2ccc3c(c2)OCCO3)CCCC1,0.187
13,CCOC(=O)C1=C(C)OC(N)=C(C(=O)OCC)[C@@]12C(=O)N(CC(N)=O)c1ccccc12,-0.153
14,COC(=O)C(O)(c1ccc(NC(=O)c2ccco2)c(OC)c1)C(F)(F)F (stereo unspecified),1.11
15,C=CCOC(=O)C1=C(C)OC(N)=C(C#N)[C@@]12C(=O)N(CC(N)=O)c1ccccc12,0.824
16,C=CCOC(=O)C1=C(C)OC(N)=C(C#N)C12C(=O)N(CN1CCOCC1)c1ccccc12 (stereo unspecified),1.06
17,O=C(CN1CCN(CCO)CC1)Nc1ccc(Cl)cc1C(=O)c1ccccc1,0.82

row,SMILES,z-score
1,Cc1c(N=Cc2c(O)n(Cc3ccco3)c(=O)[nH]c2=O)c(=O)n(-c2ccccc2)n1C,-0.372
2,CN(C)CCOC(=O)c1cn(Cc2ccccc2)c2ccccc12,-0.202
3,COc1ccc2c(c1OC)C(=O)OC2c1c(O)n(C2CCCCC2)c(=O)[nH]c1=O (stereo unspecified),0.433
4,Cn1c(O)c(C=NCCCNC2CCCCC2)c(=O)n(C)c1=O,-0.515
5,COc1ccc(C2SCC(=O)Nc3c2c(=O)[nH]n3C2CCCCCC2)cc1 (stereo unspecified),-1.4
6,CNC(=O)N(C)c1nnc(C(C)(C)C)s1,-1.4
7,CCCC12CN3CN(C1)CC(CCC)(C3)C2O (stereo unspecified),-1.5
8,Nc1c(C(=O)NCc2ccco2)c2nc3ccccc3nc2n1CCN1CCCCC1,-0.0288
9,OC(c1ccc(F)cc1)C(c1ccccc1)N1CCOCC1 (stereo unspecified),0.344
10,COC(=O)C(c1ccccc1)N1CCCCCC1 (stereo unspecified),1.38
11,CCn1c(O)c(C(=O)CC2NCCc3ccccc32)c(=O)n(CC)c1=S (stereo unspecified),1.31
12,Nc1c(C(=O)NCc2ccco2)c2nc3ccccc3nc2n1Cc1ccc(F)cc1,-0.878
13,CCCCNC(=O)Nc1ccc(C(O)(C(=O)OC)C(F)(F)F)cc1 (stereo unspecified),0.72
14,CC1(C)NCCN2C(=O)CSC21 (stereo unspecified),0.0731
15,CC1(c2ccccc2)NCCN2C(=O)CSC21 (stereo unspecified),-0.166
16,CN1CCc2c(c(N3CCCCC3)nc3n[nH]c(N)c23)C1,0.455

# Target: Dual specificity protein phosphatase 6 (Homo sapiens) (UniProt Q16828)
# Assay: as above
# Conditions: HeLa MKP-3 transfected, phospho-Erk imaging KS statistic, at 10 µM, stronger effect = higher value
# Sequence of Dual specificity protein phosphatase 6 (Homo sapiens) (Q16828 whole entry, looked up): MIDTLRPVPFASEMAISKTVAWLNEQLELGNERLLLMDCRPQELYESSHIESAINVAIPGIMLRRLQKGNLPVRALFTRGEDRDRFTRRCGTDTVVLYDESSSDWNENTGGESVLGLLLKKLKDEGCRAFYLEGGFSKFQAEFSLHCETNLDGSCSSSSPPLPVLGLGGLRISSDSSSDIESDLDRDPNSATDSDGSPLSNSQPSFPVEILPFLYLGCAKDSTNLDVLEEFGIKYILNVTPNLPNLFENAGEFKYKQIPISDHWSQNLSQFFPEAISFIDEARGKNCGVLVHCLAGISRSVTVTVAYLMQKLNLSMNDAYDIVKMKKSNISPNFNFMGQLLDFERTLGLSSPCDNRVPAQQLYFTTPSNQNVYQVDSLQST
row,SMILES,inhibition
1,Nc1ncc(P(=S)(N2CCOCC2)N2CCOCC2)s1,4.37% (inactive)
2,CCCCc1nc(N2CCNCC2)c(C#N)c2c1CSC(C)(C)C2,7.42% (inactive)
3,COc1ccc(C(=O)CC2C(=O)N(C)C(=O)N(C)C2=O)cc1,-3.95% (inactive)
4,CCc1nc(N2CCNCC2)c(C#N)c2c1CSC(C)(C)C2,1.12% (inactive)
5,CCCN(CC#CCO)CCC,-11.4% (inactive)
6,OC1(c2ccc(F)cc2)CCNC1 (stereo unspecified),1.48% (inactive)
7,COc1ccccc1-n1c(O)c(C=NCCCn2ccnc2)c(=O)[nH]c1=O,7.83% (inactive)
8,COc1ccc(C2SCC(=O)Nc3c2c(=O)[nH]n3C2CCCCC2)cc1 (stereo unspecified),14% (inactive)
9,CCCCNC(=O)Nc1ccc(C(O)(C(=O)OCC)C(F)(F)F)cc1 (stereo unspecified),3.49% (inactive)
10,CCOC(=O)c1cc(C)n(CCc2cnc[nH]2)c1C,-2.59% (inactive)
11,CC1CN=C(Nc2ccc(N(C)C)cc2)S1 (stereo unspecified),3.49% (inactive)
12,NCC1(c2ccc3c(c2)OCCO3)CCCC1,-13.3% (inactive)
13,CCOC(=O)C1=C(C)OC(N)=C(C(=O)OCC)[C@@]12C(=O)N(CC(N)=O)c1ccccc12,-0.624% (inactive)
14,COC(=O)C(O)(c1ccc(NC(=O)c2ccco2)c(OC)c1)C(F)(F)F (stereo unspecified),-3.97% (inactive)
15,C=CCOC(=O)C1=C(C)OC(N)=C(C#N)[C@@]12C(=O)N(CC(N)=O)c1ccccc12,2.71% (inactive)
16,C=CCOC(=O)C1=C(C)OC(N)=C(C#N)C12C(=O)N(CN1CCOCC1)c1ccccc12 (stereo unspecified),-4.59% (inactive)
17,O=C(CN1CCN(CCO)CC1)Nc1ccc(Cl)cc1C(=O)c1ccccc1,11.9% (inactive)

row,SMILES,inhibition
1,Cc1c(N=Cc2c(O)n(Cc3ccco3)c(=O)[nH]c2=O)c(=O)n(-c2ccccc2)n1C,11.4% (inactive)
2,CN(C)CCOC(=O)c1cn(Cc2ccccc2)c2ccccc12,-6.06% (inactive)
3,COc1ccc2c(c1OC)C(=O)OC2c1c(O)n(C2CCCCC2)c(=O)[nH]c1=O (stereo unspecified),15.9% (inactive)
4,Cn1c(O)c(C=NCCCNC2CCCCC2)c(=O)n(C)c1=O,26.5% (inactive)
5,COc1ccc(C2SCC(=O)Nc3c2c(=O)[nH]n3C2CCCCCC2)cc1 (stereo unspecified),2.71% (inactive)
6,CNC(=O)N(C)c1nnc(C(C)(C)C)s1,11.9% (inactive)
7,CCCC12CN3CN(C1)CC(CCC)(C3)C2O (stereo unspecified),7.42% (inactive)
8,Nc1c(C(=O)NCc2ccco2)c2nc3ccccc3nc2n1CCN1CCCCC1,-6.06% (inactive)
9,OC(c1ccc(F)cc1)C(c1ccccc1)N1CCOCC1 (stereo unspecified),-13.3% (inactive)
10,COC(=O)C(c1ccccc1)N1CCCCCC1 (stereo unspecified),-11.4% (inactive)
11,CCn1c(O)c(C(=O)CC2NCCc3ccccc32)c(=O)n(CC)c1=S (stereo unspecified),3.97% (inactive)
12,Nc1c(C(=O)NCc2ccco2)c2nc3ccccc3nc2n1Cc1ccc(F)cc1,-7.67% (inactive)
13,CCCCNC(=O)Nc1ccc(C(O)(C(=O)OC)C(F)(F)F)cc1 (stereo unspecified),18.4% (inactive)
14,CC1(C)NCCN2C(=O)CSC21 (stereo unspecified),4.72% (inactive)
15,CC1(c2ccccc2)NCCN2C(=O)CSC21 (stereo unspecified),1.12% (inactive)
16,CN1CCc2c(c(N3CCCCC3)nc3n[nH]c(N)c23)C1,21.4% (inactive)
